# Results published in ChEMBL document CHEMBL3433997, “St. Jude Leishmania screening dataset” (2016).
# Molecular target: Solute carrier family 2, facilitated glucose transporter member 1 (Homo sapiens) (UniProt P11166)
# Experiment: ST_JUDE_LEISH: Cytotoxicity at 2uM final concentration against transgenic Leishmania Mexicana promastigotes LmGLUT1 that are glucose transport deficient and complemented with the human glucose transporter GLUT1. Activity is measured by DNA content using SYBR green in vitro
# Assay type: functional
# Solute carrier family 2, facilitated glucose transporter member 1 (Homo sapiens), sequence (P11166 whole entry): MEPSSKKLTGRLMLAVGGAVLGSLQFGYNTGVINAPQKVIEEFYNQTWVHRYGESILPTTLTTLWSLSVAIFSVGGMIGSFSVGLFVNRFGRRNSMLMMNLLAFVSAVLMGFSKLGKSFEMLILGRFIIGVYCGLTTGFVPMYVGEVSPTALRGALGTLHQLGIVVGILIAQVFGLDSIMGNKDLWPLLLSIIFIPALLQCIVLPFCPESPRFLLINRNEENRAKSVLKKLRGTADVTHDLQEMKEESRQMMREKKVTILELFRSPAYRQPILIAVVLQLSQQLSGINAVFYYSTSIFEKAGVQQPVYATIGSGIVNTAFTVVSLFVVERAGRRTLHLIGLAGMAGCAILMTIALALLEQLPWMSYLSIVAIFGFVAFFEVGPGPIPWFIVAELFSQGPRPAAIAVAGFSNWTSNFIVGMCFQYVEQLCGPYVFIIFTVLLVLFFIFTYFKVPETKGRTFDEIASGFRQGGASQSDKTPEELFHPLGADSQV
row,Structure (SMILES),inhibition [%]
1,CN(c1ccc(NC(=O)c2ccc(F)cc2)cc1)C1CCN(Cc2cccc(F)c2)C1 (stereo not given),1.66
2,CCC(C)NS(=O)(=O)c1ccc2nc(Nc3ccc(C)cc3)n(C3CCCCC3)c2c1 (stereo not given),5.26
3,O=C(NC(=S)Nc1cc(C(F)(F)F)cc(C(F)(F)F)c1)c1ccc(Cl)cc1,0.72
4,CCOc1ccc2c(=NN=Cc3cccc(F)c3)cc(C)[nH]c2c1,6
5,CCn1c(-c2cc(C)on2)nc2cnc(Oc3ccc(C(=O)N4CC(=O)N(C)C4C(C)(C)C)cc3)cc21 (stereo not given),-1.85
6,Cc1ccoc1C(=O)Nc1cccc(-c2cccc(-c3nc4cc(C(F)(F)F)ccc4[nH]3)c2)c1,3.75
7,CN1CCC(Oc2cc(CN3CC[C@H](NC(=O)c4ccc(Cl)c(Cl)c4)C3)ccc2I)C1 (stereo not given in full),-0.57
8,COc1cccc2cc(C(=O)N[C@@H](CC(C)C)C(=O)N[C@H](C=NN(C)C(=O)OC(C)(C)C)Cc3ccccc3)oc12,5.65
9,COc1cc2nc(N3CCC(CNC(=O)c4ccc(-c5ccc(C(=O)N(C)C)cc5O)cc4)CC3)nc(N)c2cc1OC,0.58
10,Cc1cccc2nc(-c3ccc(-c4ccc(CN5CCCCC5CO)cc4)cc3)[nH]c12 (stereo not given),27.8
11,O=C(NCCCN1CCN(c2cccc(Cl)c2)CC1)c1ccc(-c2nc3cc(Cl)c(Cl)cc3[nH]2)c(F)c1,3.57
12,CC(=O)Nc1ccc(C(=O)N2CCN(c3ccnc4cc(Cl)ccc34)CC2)cc1,1.26
13,O=C(Nc1cccc(-c2ccc(-c3nc4cc(F)ccc4[nH]3)cc2)c1)Nc1ccc(F)c(F)c1F,2.86
14,CC1CCN(CC[C@H]2CCCN2S(=O)(=O)c2cccc(NC(=O)c3ccc(-c4ccc(Cl)cc4)o3)c2)CC1,-0.33
15,COc1ccc(OCC(=O)Nc2nc(-c3ccc(OC)cc3)c(C)s2)cc1,1.08
16,CCN(CC)CCNc1ccc(Nc2ccnc3cc4ccccc4cc23)cc1,0.35
17,CCN(CC)CCCCNc1cc(-c2[nH]c(-c3c(Cl)cccc3Cl)nc2-c2ccc3cc(OC)ccc3c2)ccn1,0.05
18,Cc1ccc(C(=O)Nc2cc(S(=O)(=O)N3CCCC3)ccc2OCC(F)(F)F)cc1,3.23
19,Fc1ccc2[nH]c(-c3cccc(-c4ccc(CN5CCCCC5)cc4)c3)nc2c1,4.18
20,CN1CCC(NCc2cccc(-c3nn(C)c4nc(NC5CCCC5)ncc34)c2)CC1,2.78

row,Structure (SMILES),inhibition [%]
1,Cc1c(Cl)cccc1S(=O)(=O)Nc1cccc(CCN2CCC(N3CCCCC3)CC2)c1,2.7
2,N#Cc1ccc2c(c1)CCN(CCC1CCC(NC(=O)/C=C/c3cccc4ccccc34)CC1)CC2 (stereo not given),4.36
3,CN1CCC(N2CCN(Cc3cccc(-c4cccc(-c5nc6ccccc6[nH]5)c4)c3)CC2)CC1,-4.87
4,CCn1cnc2c(N3CCCC3=O)cc(C(=O)N[C@@H](Cc3ccccc3)[C@H](O)CNC3CCCCC3)cc21,2
5,CC(C)(C)c1ccc(OC(=O)c2ccc(NC(=O)N[C@@H](Cc3ccc(O)cc3)C(=O)NC3CCN(Cc4ccc(O)cc4)C3)cc2)cc1 (stereo not given in full),9.86
6,CC(C)(C)c1ccc(O)c(CNC2CCCCC2)c1,4.48
7,O=C(/C=C/c1ccc(Cl)c(Cl)c1)N1CCC(NCc2c[nH]c3ccccc23)CC1,1.33
8,CCCCOc1ccc(/C=C/c2ccc(-c3c(C)[nH]c(C)c(Cl)c3=O)s2)cc1,-1.17
9,Cc1ccc(Cl)cc1NC(=O)c1c(-c2ccccc2Cl)noc1C,-0.47
10,COc1ccc(C(=O)CCC(=O)N(Cc2ccc(-c3ccc(CNCCc4ccc(S(C)(=O)=O)cc4)cn3)cc2)C2CC3CCC2C3)cc1F (stereo not given),12.7
11,Cc1ccc(Cn2ncc(N3CCC(N)CC3)c(Cl)c2=O)cc1NC(=O)Nc1ccc(-c2ccccc2)cc1,14.2
12,Cn1c(Nc2cc(C(C)(C)C)on2)nc2cc(Nc3ccnc(Nc4ccc(CS(C)(=O)=O)cc4)n3)ccc21,1.46
13,O=C(NC1CCN(c2ccnc3ccccc23)C1)c1cccc(C(F)(F)F)c1 (stereo not given),2.99
14,N#Cc1ccc(-c2cnc3ccc(NCCc4cccnc4)nn23)cc1,-0.81
15,COc1cccc(C(=O)Nc2ccc(Nc3nc(C)cc(N4CCCCC4)n3)cc2)c1OC,1.99
16,CC(=O)c1c[nH]c(C(=O)Nc2ccc(-c3cn4ccccc4n3)cc2)c1,11.8
17,CSc1ccc(CN2CCC(NC(=O)c3ccc(-c4ccc(N(C)C)cc4)s3)CC2)cc1,1.5
18,COc1ccc(OCCCN2CCN(CC(c3ccc(F)cc3)N3CCN(C(C)C)CC3)CC2)c2ccccc12 (stereo not given),5.57
19,NC(=O)c1ccsc1NC(=O)CNC(c1ccccc1)c1ccccc1,2.02
20,Cc1nc(C)c(-c2ccc(C(=O)c3ccc(Cl)cc3)cc2)c(O)c1Br,1.02
